Screens from PubChem.
Shown are actives, neighbours in structure and some others; about 0.81% of the full set was active somewhere.
TRPML1 ag: qHTS for Agonists of the Human Mucolipin Transient Receptor Potential 1 (TRPML1); TRPML1-expressing cells, Ca2+ dye fluorescence, FDSS; activation, % (concentration not given with the values); 410,000 tested, 0.12% active; in the data active = activation above about 50%; inconclusive = mostly about 30% to 49%; note: 0% is about no effect
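Cells: TRPML1-DL, 1X Tet inducer, ~16 h at 37 degrees C/5% CO2. Dye: ABD Ca8 no-wash + quencher, 45-90 min RT. Read: 10 s baseline, compound add, 110 s agonist phase; 54-4 EC80 (4uM final), 110 s antagonist phase.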
TRPML1 inh: qHTS for Inhibitors of the Human Mucolipin Transient Receptor Potential 1 (TRPML1). Mucolipin-1 (Homo sapiens), Q9GZU1. TRPML1-inducible cells, Ca2+ dye fluorescence, FDSS; stronger effect = lower value; inhibition of EC80 agonist-evoked calcium signal. activity change, negative = inhibition, % (test concentration not listed). 390,000 tested, 0.02% active. AID 624415, 2012; in the data active = activity change below about -50%; inconclusive = between about -30% and that limit;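 note: stimulus is agonist 54-4 at its EC80 concentration; % is set by controls: 0 for no effect and ±100 for the full control effect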
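TRPML1-DL cells, Tet-induced overnight (~16 h, 37 °C) at 1,500 cells/well, were loaded with Ca8 no-wash dye plus quencher for 45-90 min at room temperature. Compounds were pinned during FDSS kinetic reading; agonist 54-4 at EC80 (4 uM final) then added.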
TRHR PAM: qHTS for Small Molecule Agonists and Allosteric Enhancers of Human TRH Receptor: Primary Screen for Enhancers; Thyrotropin-releasing hormone receptor (Homo sapiens), P34981; TRHR cells, fluo-8 calcium fluorescence, EC20 TRH enhancement; enhancement, % at 2 µM; 360,000 tested, 0.66% active; AID 493056, 2011; in the data active = enhancement above about 30%; note: 0% is about no effect
Target sequence (P34981 whole entry, looked up): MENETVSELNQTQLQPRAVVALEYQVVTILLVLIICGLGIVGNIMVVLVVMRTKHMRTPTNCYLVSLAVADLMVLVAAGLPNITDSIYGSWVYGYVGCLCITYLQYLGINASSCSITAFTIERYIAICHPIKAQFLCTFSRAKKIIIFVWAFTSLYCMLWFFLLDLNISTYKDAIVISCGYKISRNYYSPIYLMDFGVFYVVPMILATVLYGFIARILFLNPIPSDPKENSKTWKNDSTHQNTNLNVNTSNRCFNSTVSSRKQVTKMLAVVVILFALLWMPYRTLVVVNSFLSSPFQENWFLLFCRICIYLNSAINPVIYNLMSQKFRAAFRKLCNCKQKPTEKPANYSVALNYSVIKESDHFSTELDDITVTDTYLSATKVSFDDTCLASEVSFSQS
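Enhancer read-out: after compound pinning and an initial kinetic agonist-mode read, an EC20 of TRH (10 nM final) was injected and fluo-8 calcium signal (Ex 480/Em 530) followed at 1 s/cycle for 100 cycles in TRHR-expressing cells.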
TRHR ag: qHTS for Small Molecule Agonists and Allosteric Enhancers of Human TRH Receptor: Primary Screen for Agonists; activation, % at 2 µM; 360,000 tested, 0.18% active; TRHR cells, calcium flux fluo-8, FDSS agonist mode; AID 493084, 2011; in the data active = activation above about 30%; note: 0% is about no effect
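TRHR-expressing cells, plated overnight in medium with 10% serum, were loaded with fluo-8 calcium dye at room temperature. After a 10 s baseline, library compound was pin-added and calcium release was recorded kinetically (ex 480/em 530) as agonist response.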
The depositor's hits bear a star; ? = inconclusive; . = no result shown.

SMILES	TRPML1 ag	TRPML1 inh	TRHR PAM	TRHR ag
Clc1ccccc1N1CCN(c2ncnc3c2c(-c2ccccc2)cn3-c2ccccc2)CC1	59*	-3	-5	0
Cn1nc(C(F)(F)F)c(CO)c1Sc1ccc(F)cc1	1	-4	30*	0
COc1cc(OC)c(OC)cc1/C=C/c1ccc2ccccc2[n+]1C	-1	.	.	.
COc1ccc(CN(C(=O)c2nsc(Cl)c2Cl)C(C(=O)NC2CCCCC2)c2ccc(OC)cc2)cc1 (stereo not given)	0	11	-7	2
O=c1oc2ccc3ccccc3c2cc1-c1nnc(Nc2ccccc2)s1	1	-14	-1	3
C=CCNC(=S)NNC(=O)c1cccc(Br)c1	2	3	4	0
O=[S+]([O-])(c1ccc2ncsc2c1)N1CCN([S+](=O)([O-])c2c(F)cccc2F)CC1	.	.	-1	1
Cc1cc2c(s1)c1cnn(Cc3cccc(Cn4ncc5c6sc(C)cc6n(C)c5c4=O)c3F)c(=O)c1n2C	.	.	2	-1
CC(C)(C)n1ncc2c(=O)n(Cc3c(Cl)ccc(Cl)c3Cl)cnc21	1	-2	.	.
Cc1cc(Oc2ccccc2)nc(C#N)n1	-1	.	.	.
O=C1C=C(c2ccccc2)C(=O)N1Nc1ccccc1	7	6	33*	4
Cc1ncc(CN2CCC(C(=O)Nc3ccc(-n4cccn4)cc3)CC2)s1	-1	15	30*	0
FC(F)(F)c1cccc(Nc2cc(-c3ccccc3)nc3ncnn23)c1	-1	2	-2	0
COc1ccc(-c2nc(N3CCN(S(=O)(=O)c4ccc(F)cc4)CC3)c3ccccc3n2)cc1	1	56	39*	-1
C/C(=C\COc1ccc2ccc(=O)oc2c1)CC[C@@H](O)C(C)(C)O	-1	4	1	0
COC(=O)c1ccccc1NC1CC(=O)N(c2c(C)cccc2C)C1=O (stereo not given)	0	2	33*	1
Cc1ccc(Cn2ccc(NC(=O)CCSc3nc(-c4ccco4)cc(C(F)(F)F)n3)n2)cc1	2	37	39*	1
Cc1ccc2c(C(=O)CNC3=NCCS3)c(C)[nH]c2c1	-1	.	.	.
O=S(=O)(c1ccc2c(c1)OCCO2)N1CCN(S(=O)(=O)c2cc(F)c(F)cc2F)CC1	.	.	-1	0
Cc1ccc(C)n1-c1ccc(C(=O)NCc2ccncc2)cc1	0	-6	31*	2
COc1ccc(/C=c2\[nH]c(=O)/c(=C/c3ccc(OC)c(OC)c3)[nH]c2=O)cc1OC	0	.	.	.
c1ccc(-n2nnnc2SCCCSc2nc3ccccc3s2)cc1	5	63	34*	1
COc1ccc(C)cc1NC(=O)CSc1nc(=O)[nH]c2c1CCCC2	0	-10	4	0
O=c1cc(-c2ccccc2)nc(Cc2c(Cl)cccc2Cl)[nH]1	1	7	31*	1
Cc1ccc(NC(=O)CN2C(=O)c3ccccc3C2=O)cc1	-1	-17	40*	0
SMILES	TRPML1 ag	TRPML1 inh	TRHR PAM	TRHR ag
CCCCn1nnnc1C(c1ccccc1)N1CCN(c2ncc(C(F)(F)F)cc2Cl)CC1 (stereo not given)	68*	.	.	.
O=C(N/N=C/c1ccccc1Cl)c1[nH]c2ccc(Br)cc2c1-c1ccccc1	71*	-21	7	2
COc1ccc(NC(=O)CN2C(=O)c3cccnc3Sc3ccccc32)cc1OC	1	-2	-8	-1
Cc1cc(C)n(-c2ccc(NC(=O)C3CCN(Cc4cnc(C)s4)CC3)cc2)n1	0	12	1	0
CCCN=CC1=C(O)CC(c2ccccc2)CC1=O (stereo not given)	0	-8	3	0
CCn1c(/C(C#N)=C/c2ccccc2Cl)nc2ccccc21	-1	2	50*	1
CCCCCCn1c(=O)[nH]c2nc3cc(N)c(C)cc3nc2c1=O	70*	-8	23	-1
COc1ccc(Nc2nc(C#N)nc(NC3CCCC3)n2)cc1	.	.	-1	-3
COc1ccc(C2CC(=O)N3CN(c4ccc(C)c(Cl)c4)CSC3=C2C#N)cc1 (stereo not given)	0	7	31*	0
COc1c(NC(C)=O)c2ccccc2c2ccccc12	1	6	38*	0
CC(CCC(C)[n+]1cccc(C#N)c1)[n+]1cccc(C#N)c1 (stereo not given)	0	.	.	.
CCc1cc(/C=C/c2ccnc3ccccc23)ccc1N(C)C	22	.	.	.
COc1ccc(C(=O)c2sc(Nc3ccccc3)nc2N)cc1OC	2	16	33*	0
COCCNC(=O)/C(C#N)=c1\s/c(=C\c2ccccc2OC(F)F)c(=O)n1Cc1ccccc1	.	.	-13	103*
N#CN1CCC(NC(=O)c2cccc(C(F)(F)F)c2)CC1	.	.	0	-2
Cn1nnnc1Sc1ncnc2scc(-c3cccc([N+](=O)[O-])c3)c12	.	.	-12	-2
c1cncc(-c2ccnc3ncnn23)c1	0	16	33*	0
C/C(=C\c1ccccc1)C(=O)c1c(C)cc(C)[nH]c1=O	0	-7	32*	1
COc1ccccc1/C=C/c1nc2ccccc2s1	-1	.	.	.
O=C(c1nc2n(n1)C(c1ccc(Cl)cc1)C=C(c1ccccc1)N2)N1CCOCC1 (stereo not given)	9	-12	6	33*
CC(=O)N1N=C2/C(=C/c3ccccc3)CCCC2C1c1ccccc1 (stereo not given)	1	3	31*	-1
C=Nc1ccc(/C=C/c2ccnc3ccccc23)cc1	8	.	.	.
CC1C/C(=C/c2cccn2C)C(=O)/C(=C/c2cccn2C)C1 (stereo not given)	28	-14	35*	82*
CC1(C)CC(=O)c2cc(C(=O)Nc3cccc4ccccc34)c(=O)[nH]c2C1	-1	.	.	.
C=CCNC(=O)CC(=O)N/N=C/c1ccccc1F	0	8	32*	0
c1ccc(-c2ccc(-c3csc4ncnc(Sc5nnnn5-c5ccccc5)c34)cc2)cc1	0	.	.	.
